Consider 15 targets from the supplement of paper PMC10849652.

The full data set covers some 7,900 targets. This sample favours those with a hit. About 0.6% of all pairs of compound and target were hits. Values without a mark were called inactive.

What all share (assay): log2 fold change, soluble protein after heating vs DMSO (PISA); higher = thermal stabilisation; K562 cells, 10 uM, 30 min; active = over 0.2 and 3.5 SD of the protein, either way, in both replicates (recomputed)
Compound in one assay: Cc1ccc(NC(=O)c2ccc(CN3CC[C@H](N(C)C)C3)c(C(F)(F)F)c2)cc1Nc1nccc(-c2cncnc2)n1 [bafetinib]
In outline:
(§1)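 K562 cells at 2×10^6 cells/mL were exposed to 10 μM compound for 30 min, then aliquots were heated for 3 min across 48°C-58°C, pooled, and extracted in PBS containing 0.5% NP-40 at 4°C. The supernatant after 21,000xg for 90 min was taken as soluble protein and measured by TMTpro 16plex LC-MS/MS with channel sums equalised. Thermal stability is reported relative to control samples, with values from duplicates. Fold changes are given on a log2 scale.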

Compound in assay [1]: Cc1cccc(CC(=O)N2CCc3c2ccc(-c2cn(C)c4ncnc(N)c24)c3F)n1
In outline:
as §1

Compound in the next assay: Cc1cn(-c2cc(NC(=O)c3ccc(C)c(Nc4nccc(-c5cccnc5)n4)c3)cc(C(F)(F)F)c2)cn1 [nilotinib]
In outline:
as §1

Compound in assay [2]: Cc1nc(Nc2n[nH]c3c2CN(C(=O)N[C@H](CN(C)C)c2ccccc2)C3(C)C)c2sccc2n1
An outline of the steps: as §1

Compound in another assay: Cc1nc(Nc2ncc(C(=O)Nc3c(C)cccc3Cl)s2)cc(N2CCN(CCO)CC2)n1 [dasatinib]
In outline:
as §1

Compound in assay [3]: Cc1ncc(-c2ccnc(Nc3ccc(S(C)(=O)=O)cc3)n2)n1C(C)C
In outline: as §1

Compound in assay [4]: Cn1cc(-c2ccc3c(c2)CCN3C(=O)Cc2cccc(C(F)(F)F)c2)c2c(N)ncnc21
In outline:
as §1

Compound in assay [5]: Cn1cc(-c2ccc3nnc(C(F)(F)c4ccc5ncccc5c4)n3n2)cn1
In outline:
as §1

Compound in the next assay: Cn1cncc1[C@@](N)(c1ccc(Cl)cc1)c1ccc2c(c1)c(-c1cccc(Cl)c1)cc(=O)n2C [tipifarnib]
In outline:
as §1

Compound in the next assay: FC(F)(F)c1ccc(/C=C/c2nc(COc3ccc(CCCCn4ccnn4)cc3)co2)cc1 [mubritinib]
An outline of the steps:
as §1

Chain of UniProt Q9BW27 (Q9BW27 whole entry, looked up): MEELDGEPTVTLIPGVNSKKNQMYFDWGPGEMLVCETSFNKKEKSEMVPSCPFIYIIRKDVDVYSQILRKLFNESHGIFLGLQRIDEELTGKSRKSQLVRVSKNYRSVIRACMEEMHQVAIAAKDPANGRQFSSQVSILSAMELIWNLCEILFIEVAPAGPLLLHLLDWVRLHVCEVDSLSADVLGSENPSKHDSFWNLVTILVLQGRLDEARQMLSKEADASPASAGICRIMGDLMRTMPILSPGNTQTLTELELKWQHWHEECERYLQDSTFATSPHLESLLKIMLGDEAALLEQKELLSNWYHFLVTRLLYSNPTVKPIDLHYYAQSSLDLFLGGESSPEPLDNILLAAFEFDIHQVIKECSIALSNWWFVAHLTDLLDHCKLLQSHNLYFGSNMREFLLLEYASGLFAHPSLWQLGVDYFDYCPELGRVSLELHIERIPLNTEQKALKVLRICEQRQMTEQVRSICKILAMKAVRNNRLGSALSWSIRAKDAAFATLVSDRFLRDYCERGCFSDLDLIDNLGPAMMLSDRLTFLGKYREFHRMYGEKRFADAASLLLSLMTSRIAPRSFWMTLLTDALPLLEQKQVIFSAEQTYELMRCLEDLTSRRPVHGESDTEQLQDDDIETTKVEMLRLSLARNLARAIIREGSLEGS
Chain of UniProt Q15021 (Q15021 whole entry, looked up): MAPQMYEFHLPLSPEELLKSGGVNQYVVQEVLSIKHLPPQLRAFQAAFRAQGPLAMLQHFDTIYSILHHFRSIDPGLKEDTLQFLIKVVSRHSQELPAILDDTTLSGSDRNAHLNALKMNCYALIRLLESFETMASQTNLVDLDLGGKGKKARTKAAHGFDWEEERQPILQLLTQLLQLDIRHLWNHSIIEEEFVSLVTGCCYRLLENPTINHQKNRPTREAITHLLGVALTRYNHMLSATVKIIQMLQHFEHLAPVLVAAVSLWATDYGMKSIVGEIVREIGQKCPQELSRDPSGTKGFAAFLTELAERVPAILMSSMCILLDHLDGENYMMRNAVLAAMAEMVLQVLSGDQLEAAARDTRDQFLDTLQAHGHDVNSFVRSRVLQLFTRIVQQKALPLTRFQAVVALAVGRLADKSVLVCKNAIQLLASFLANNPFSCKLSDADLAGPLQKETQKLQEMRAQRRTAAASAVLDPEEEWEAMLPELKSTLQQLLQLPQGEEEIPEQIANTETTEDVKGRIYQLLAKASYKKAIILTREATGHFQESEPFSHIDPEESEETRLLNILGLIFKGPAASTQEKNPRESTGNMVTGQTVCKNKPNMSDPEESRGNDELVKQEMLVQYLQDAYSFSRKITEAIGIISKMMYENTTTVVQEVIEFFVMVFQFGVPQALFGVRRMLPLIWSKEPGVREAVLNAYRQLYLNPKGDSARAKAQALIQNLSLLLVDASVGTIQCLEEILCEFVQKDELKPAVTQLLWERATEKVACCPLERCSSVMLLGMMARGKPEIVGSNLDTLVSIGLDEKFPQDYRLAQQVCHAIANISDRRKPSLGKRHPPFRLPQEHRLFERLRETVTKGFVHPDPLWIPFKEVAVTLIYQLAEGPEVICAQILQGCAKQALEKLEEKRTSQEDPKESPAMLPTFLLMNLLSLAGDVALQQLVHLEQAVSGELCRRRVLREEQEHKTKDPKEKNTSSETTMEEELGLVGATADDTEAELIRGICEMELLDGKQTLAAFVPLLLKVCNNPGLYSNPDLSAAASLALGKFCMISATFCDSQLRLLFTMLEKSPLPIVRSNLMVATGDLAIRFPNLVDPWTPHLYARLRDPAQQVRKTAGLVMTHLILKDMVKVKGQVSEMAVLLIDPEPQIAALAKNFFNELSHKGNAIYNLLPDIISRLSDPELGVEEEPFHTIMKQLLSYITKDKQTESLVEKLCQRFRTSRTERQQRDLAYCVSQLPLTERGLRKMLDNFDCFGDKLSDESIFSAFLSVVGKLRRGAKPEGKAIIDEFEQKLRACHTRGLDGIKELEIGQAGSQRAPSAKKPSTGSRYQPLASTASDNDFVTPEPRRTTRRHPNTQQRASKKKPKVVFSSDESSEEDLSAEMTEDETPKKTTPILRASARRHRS
Chain of UniProt Q8NCF5 (Q8NCF5 whole entry, looked up): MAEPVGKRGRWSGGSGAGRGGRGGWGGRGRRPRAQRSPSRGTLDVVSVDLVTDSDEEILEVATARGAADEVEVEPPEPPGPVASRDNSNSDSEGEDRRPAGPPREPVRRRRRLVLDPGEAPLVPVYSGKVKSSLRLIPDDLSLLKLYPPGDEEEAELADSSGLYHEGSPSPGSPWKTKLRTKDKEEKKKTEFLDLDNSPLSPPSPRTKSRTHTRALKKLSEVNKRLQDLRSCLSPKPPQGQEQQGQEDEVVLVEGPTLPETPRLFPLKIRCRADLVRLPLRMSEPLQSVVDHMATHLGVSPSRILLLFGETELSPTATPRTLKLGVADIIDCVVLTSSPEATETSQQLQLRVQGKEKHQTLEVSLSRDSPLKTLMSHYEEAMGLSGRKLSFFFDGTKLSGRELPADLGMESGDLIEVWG
Chain of UniProt Q9BV86 (Q9BV86 whole entry, looked up): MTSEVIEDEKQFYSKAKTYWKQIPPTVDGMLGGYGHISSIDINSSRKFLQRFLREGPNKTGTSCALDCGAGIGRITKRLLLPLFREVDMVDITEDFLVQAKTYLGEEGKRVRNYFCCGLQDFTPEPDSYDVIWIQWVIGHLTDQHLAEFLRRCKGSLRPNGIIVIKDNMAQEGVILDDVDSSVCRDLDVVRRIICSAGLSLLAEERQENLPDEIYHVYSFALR
Chain of UniProt P04181 (P04181 whole entry, looked up): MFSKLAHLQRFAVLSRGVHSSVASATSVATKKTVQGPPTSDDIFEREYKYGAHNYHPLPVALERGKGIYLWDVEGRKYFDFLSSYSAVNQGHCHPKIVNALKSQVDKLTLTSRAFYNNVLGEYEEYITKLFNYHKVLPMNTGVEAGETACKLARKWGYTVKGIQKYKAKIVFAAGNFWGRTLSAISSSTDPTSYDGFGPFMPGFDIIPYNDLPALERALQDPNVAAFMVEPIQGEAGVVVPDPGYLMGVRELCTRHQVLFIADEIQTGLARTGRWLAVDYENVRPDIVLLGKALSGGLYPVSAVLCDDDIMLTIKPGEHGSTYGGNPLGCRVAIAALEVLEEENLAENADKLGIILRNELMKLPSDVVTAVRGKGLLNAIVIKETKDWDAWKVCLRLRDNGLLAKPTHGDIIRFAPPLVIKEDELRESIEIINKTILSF
Chain of UniProt O60313 (O60313 whole entry, looked up): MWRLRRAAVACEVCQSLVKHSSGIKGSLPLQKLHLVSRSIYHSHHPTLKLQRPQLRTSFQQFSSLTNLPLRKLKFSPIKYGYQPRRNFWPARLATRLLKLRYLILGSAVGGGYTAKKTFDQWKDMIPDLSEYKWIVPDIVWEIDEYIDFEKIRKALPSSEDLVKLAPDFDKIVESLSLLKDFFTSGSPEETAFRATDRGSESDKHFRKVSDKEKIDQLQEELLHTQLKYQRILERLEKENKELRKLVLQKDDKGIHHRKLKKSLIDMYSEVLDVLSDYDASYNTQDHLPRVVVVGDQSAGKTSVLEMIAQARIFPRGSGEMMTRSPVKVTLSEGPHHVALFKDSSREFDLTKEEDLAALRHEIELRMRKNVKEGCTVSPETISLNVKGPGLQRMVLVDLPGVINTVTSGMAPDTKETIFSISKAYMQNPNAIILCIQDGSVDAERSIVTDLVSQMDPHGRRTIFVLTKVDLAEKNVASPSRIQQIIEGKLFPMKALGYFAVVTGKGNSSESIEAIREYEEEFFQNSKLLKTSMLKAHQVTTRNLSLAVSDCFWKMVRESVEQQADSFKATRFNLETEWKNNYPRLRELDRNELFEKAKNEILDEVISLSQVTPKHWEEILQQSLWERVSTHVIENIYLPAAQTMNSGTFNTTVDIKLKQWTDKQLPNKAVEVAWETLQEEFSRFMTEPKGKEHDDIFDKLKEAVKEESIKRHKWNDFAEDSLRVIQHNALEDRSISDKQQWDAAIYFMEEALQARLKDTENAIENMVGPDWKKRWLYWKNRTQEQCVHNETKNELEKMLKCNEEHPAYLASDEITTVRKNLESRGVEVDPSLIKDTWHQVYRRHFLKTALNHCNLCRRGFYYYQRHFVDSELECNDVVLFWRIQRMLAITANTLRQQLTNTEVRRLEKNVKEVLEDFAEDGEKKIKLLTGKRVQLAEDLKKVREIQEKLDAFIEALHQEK
Chain of UniProt Q96BN8 (Q96BN8 whole entry, looked up): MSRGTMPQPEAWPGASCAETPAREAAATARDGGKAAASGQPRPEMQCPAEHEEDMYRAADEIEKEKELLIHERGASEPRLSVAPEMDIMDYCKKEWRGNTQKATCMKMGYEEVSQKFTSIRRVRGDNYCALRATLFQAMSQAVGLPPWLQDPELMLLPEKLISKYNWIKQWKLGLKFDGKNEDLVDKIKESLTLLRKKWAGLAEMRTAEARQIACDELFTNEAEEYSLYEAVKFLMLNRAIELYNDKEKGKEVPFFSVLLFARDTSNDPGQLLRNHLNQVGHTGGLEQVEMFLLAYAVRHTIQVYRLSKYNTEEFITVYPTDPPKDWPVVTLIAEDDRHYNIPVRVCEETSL
Chain of UniProt O95182 (O95182 whole entry, looked up): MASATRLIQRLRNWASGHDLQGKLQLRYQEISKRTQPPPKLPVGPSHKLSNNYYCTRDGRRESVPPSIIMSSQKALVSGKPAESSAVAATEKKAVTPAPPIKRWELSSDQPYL

In the case of NUP85 (UniProt Q9BW27), the log2 fold change with bafetinib is -0.088; in [1], 0.02; with nilotinib, -0.027; in [2] it was -0.115; in the assay with dasatinib it was -0.068; in assay [3], -0.013. Further, the log2 fold change in assay [4] is -0.009; in assay [5], -0.002; with tipifarnib, -0.031; with mubritinib it was 0.026.
For the target NSUN2 (UniProt Q08J23), the log2 fold change is -0.059 with bafetinib; 0.056 in assay [1]; -0.038 in the assay with nilotinib; -0.271 in assay [2]; -0.146 with dasatinib; -0.222 in assay [3]. Further, the log2 fold change in assay [4] is -0.034; in assay [5], -0.053; with tipifarnib, -0.033; with mubritinib, -0.045.
As to MTMR14 (UniProt Q8NCE2), the log2 fold change is -0.051 with bafetinib; -0.089 in assay [1]; -0.023 with nilotinib; -0.04 in assay [2]; -0.063 with dasatinib; 0.016 in [3]. Further, the log2 fold change was -0.006 in assay [4], -0.084 in assay [5], -0.035 with tipifarnib and 0.058 in the assay with mubritinib.
On to MRPL34 (UniProt Q9BQ48), for which the log2 fold change with bafetinib is 0.176; in [1], 0.035; with nilotinib it was -0.083; in assay [2], 0.248; with dasatinib, 0.065; in assay [3], -0.064. Also, the log2 fold change is -0.142 in [4], -0.048 in assay [5], 0.058 with tipifarnib and 0.032 in the assay with mubritinib.
Regarding NFATC2IP (UniProt Q8NCF5), the log2 fold change was 0.065 with bafetinib; -0.029 in assay [1]; 0.001 in the assay with nilotinib; -0.153 in assay [2]; -0.096 with dasatinib; -0.146 in assay [3]. The log2 fold change in assay [4] is 0.097; in assay [5], 0.049; with tipifarnib, -0.003; in the assay with mubritinib, 0.051.
Regarding NEDD4 isoform 4 (UniProt P46934), the log2 fold change with bafetinib was -0.067; in assay [1], 0.054; with nilotinib, -0.047; in assay [2] it was -0.083; with dasatinib, -0.068; in assay [3], 0.052. For the same target, the log2 fold change in assay [4] was -0.016; in [5] it was 0.027; in the assay with tipifarnib, -0.024; with mubritinib it was 0.008.
MORC3 (UniProt Q14149): the log2 fold change in the assay with bafetinib was -0.014; in [1], 0.009; in the assay with nilotinib, -0.173; in assay [2] it was 0.09; with dasatinib it was -0.154; in assay [3] it was 0.105. Further, the log2 fold change in [4] was 0.011; in assay [5] it was -0.026; with tipifarnib, 0.006; with mubritinib, -0.212.
With NTMT1 (UniProt Q9BV86), the log2 fold change in the assay with bafetinib was 0.009; in assay [1], 0.068; in the assay with nilotinib, 0.056; in assay [2], 0; with dasatinib, -0.036; in assay [3], 0.023. The log2 fold change in assay [4] was 0.073; in assay [5] it was 0.076; with tipifarnib, 0.043; with mubritinib, 0.138.
Regarding OPA1 isoform 2 (UniProt O60313), the log2 fold change is -0.022 with bafetinib; 0.069 in [1]; -0.039 with nilotinib; -0.025 in assay [2]; -0.169 with dasatinib; -0.004 in assay [3]. Further, the log2 fold change in assay [4] was 0.054; in [5], -0.031; with tipifarnib, -0.12; in the assay with mubritinib it was 0.062.
With NFATC3 (UniProt Q12968), the log2 fold change with bafetinib is 0.041; in [1], -0.064; with nilotinib, -0.121; in assay [2] it was -0.316; with dasatinib, -0.042; in assay [3], -0.3. In addition, the log2 fold change in assay [4] is -0.073; in [5], 0.191; in the assay with tipifarnib, 0.01; in the assay with mubritinib it was -0.01.
With NDUFA7 (UniProt O95182), the log2 fold change in the assay with bafetinib is -0.056; in [1], 0.124; with nilotinib it was 0.016; in assay [2], -0.025; with dasatinib, -0.145; in assay [3], -0.059. Moreover, the log2 fold change was -0.005 in assay [4], -0.061 in [5], 0.002 with tipifarnib and 0.247 (active) with mubritinib.
For the target OTULIN (UniProt Q96BN8), the log2 fold change in the assay with bafetinib was -0.039; in assay [1] it was 0.066; in the assay with nilotinib, -0.091; in [2] it was -0.124; with dasatinib, -0.169; in assay [3] it was 0.033. Also, the log2 fold change is -0.051 in assay [4], 0.235 in assay [5], -0.081 in the assay with tipifarnib and 0.152 in the assay with mubritinib.
On to OAT (UniProt P04181), for which the log2 fold change with bafetinib was -0.038; in [1], -0.018; with nilotinib, 0.036; in assay [2], -0.021; with dasatinib, -0.109; in [3], -0.073. The log2 fold change in assay [4] is 0.026; in assay [5], 0.061; with tipifarnib, -0.004; in the assay with mubritinib, 0.002.
For the target NCAPD2 (UniProt Q15021), the log2 fold change is 0.03 in the assay with bafetinib; 0.045 in [1]; -0.078 in the assay with nilotinib; -0.071 in assay [2]; -0.159 with dasatinib; 0.08 in assay [3]. For the same target, the log2 fold change in assay [4] was -0.035; in assay [5], 0.018; in the assay with tipifarnib, -0.148; with mubritinib it was 0.033.
Take MRPS12 (UniProt O15235): the log2 fold change in the assay with bafetinib is 0.269; in assay [1] it was 0.146; with nilotinib, -0.161; in assay [2] it was 0.073; with dasatinib, 0.062; in assay [3], -0.024. The log2 fold change was -0.045 in [4], 0.111 in assay [5], -0.082 in the assay with tipifarnib and 0.143 with mubritinib.
